What all share (experiment): PBM; 200 nM protein, PBS
Common to all, as to conditions: dsDNA, one strand shown

Assay [1] deals with T1, VENTX (Homo sapiens, UniProt O95231 78-163, R121Q).
T1 sequence: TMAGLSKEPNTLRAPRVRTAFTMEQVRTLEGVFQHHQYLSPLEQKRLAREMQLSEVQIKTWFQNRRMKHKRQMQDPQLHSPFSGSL

In assay [2] the target is T2, VENTX (Homo sapiens, UniProt O95231 78-163).
T2 sequence: T1 sequence with Q44R

Assay [3] addresses ALX4 (Homo sapiens, UniProt Q9H161 200-286).
Assay [4] concerns the target T3, VENTX (Homo sapiens, UniProt O95231 78-163, Y115F).
T3 sequence: T1 sequence with Y38F, Q44R

Assay [5] has as its target ALX4 (Homo sapiens, UniProt Q9H161 200-286, Q225E).
Assay [6] concerns the target T4, NKX2-6 (Homo sapiens, UniProt A6NCS4 118-204, R150C).
T4 sequence: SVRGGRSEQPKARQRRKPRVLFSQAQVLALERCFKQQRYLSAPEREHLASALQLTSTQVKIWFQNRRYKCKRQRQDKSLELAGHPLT

For assay [7], the target named is ALX3 (Homo sapiens, UniProt O95076 139-225, N203Q).
Assay [8] deals with T5, NKX2-6 (Homo sapiens, UniProt A6NCS4 118-204).
T5 sequence: T4 sequence with C33R

The target of assay [9] is ALX3 (Homo sapiens, UniProt O95076 139-225).
The target of assay [10] is VAX1 (Homo sapiens, UniProt Q5SQQ9 86-172).
In assay [11] the target is ALX3 (Homo sapiens, UniProt O95076 139-225, L168Q).
Assay [12] deals with T6, NKX2-6 (Homo sapiens, UniProt A6NCS4 118-204, F151L).
T6 sequence: T4 sequence with C33R, F34L

In assay [13] the target is ALX3 (Homo sapiens, UniProt O95076 139-225, L168V).
In assay [14] the target is VAX1 (Homo sapiens, UniProt Q5SQQ9 86-172, T142I).
Assay [15] concerns the target ALX3 (Homo sapiens, UniProt O95076 139-225, N203S).
Assay [16] concerns the target VAX1 (Homo sapiens, UniProt Q5SQQ9 86-172, K157R).
Assay [17] addresses T7, PAX4 (Homo sapiens, UniProt O43316 9-242, R200K).
T7 sequence: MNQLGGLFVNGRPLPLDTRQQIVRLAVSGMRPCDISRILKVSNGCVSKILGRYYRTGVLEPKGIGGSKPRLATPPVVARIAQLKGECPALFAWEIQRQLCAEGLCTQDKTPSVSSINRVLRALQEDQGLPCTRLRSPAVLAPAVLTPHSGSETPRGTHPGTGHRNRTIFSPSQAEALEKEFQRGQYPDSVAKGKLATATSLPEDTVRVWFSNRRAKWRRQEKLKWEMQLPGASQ

The target in assay [18] is T8, PAX4 (Homo sapiens, UniProt O43316 9-242).
T8 sequence: T7 sequence with K192R

For a further assay, the target named is MSX2 (Homo sapiens, UniProt P35548 130-214, R199I).
Assay [19] deals with T9, PAX4 (Homo sapiens, UniProt O43316 9-242, R200Q).
T9 sequence: T7 sequence with K192Q

The target of assay [20] is T10, PAX4 (Homo sapiens, UniProt O43316 9-242, F177V).
T10 sequence: T7 sequence with F169V, K192R

Assay [21] addresses T11, PAX4 (Homo sapiens, UniProt O43316 9-242, F177Y).
T11 sequence: T7 sequence with F169Y, K192R

Assay [22] addresses T12, PAX4 (Homo sapiens, UniProt O43316 9-242, R227W).
T12 sequence: T7 sequence with K192R, R219W

For assay [23], the target named is HOXA7 (Homo sapiens, UniProt P31268 116-202).
The target in assay [24] is HOXB6 (Homo sapiens, UniProt P17509 132-218, K202E).
Assay [25] addresses HOXA7 (Homo sapiens, UniProt P31268 116-202, W177C).
Assay [26] deals with HOXB6 (Homo sapiens, UniProt P17509 132-218).
In assay [27] the target is HOXC10 (Homo sapiens, UniProt Q9NYD6 254-340).
The target of assay [28] is HOXA2 (Homo sapiens, UniProt O43364 129-215, R185T).
Assay [29] addresses HOXA2 (Homo sapiens, UniProt O43364 129-215, R185K).
The target of assay [30] is HOXC10 (Homo sapiens, UniProt Q9NYD6 254-340, K271E).
Assay [31] has as its target HOXA2 (Homo sapiens, UniProt O43364 129-215, Y150S).
In assay [32] the target is HOXA2 (Homo sapiens, UniProt O43364 129-215).

The results in this text go back to article PMC11006913.

Residue numbers refer to the chain shown, from its start.

Chain of HOXC10 (Homo sapiens, UniProt Q9NYD6 254-340, K271E) (Q9NYD6 254-340 K271E): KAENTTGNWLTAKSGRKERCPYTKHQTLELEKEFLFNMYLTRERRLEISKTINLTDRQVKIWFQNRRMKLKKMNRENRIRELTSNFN
Chain of HOXC10 (Homo sapiens, UniProt Q9NYD6 254-340) (Q9NYD6 254-340): as the sequence (Q9NYD6 254-340 K271E) above, with E18K counted along it
Chain of ALX3 (Homo sapiens, UniProt O95076 139-225, N203Q) (O95076 139-225 N203Q): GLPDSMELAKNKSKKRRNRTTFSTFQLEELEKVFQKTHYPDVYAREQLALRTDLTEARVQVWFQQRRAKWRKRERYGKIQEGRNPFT
Chain of HOXA2 (Homo sapiens, UniProt O43364 129-215, R185T) (O43364 129-215 R185T): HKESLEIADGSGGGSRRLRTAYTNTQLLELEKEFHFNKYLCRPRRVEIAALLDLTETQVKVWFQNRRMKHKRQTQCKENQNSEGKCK
Chain of HOXA2 (Homo sapiens, UniProt O43364 129-215) (O43364 129-215): as the sequence (O43364 129-215 R185T) above, with T57R counted along it
Chain of VAX1 (Homo sapiens, UniProt Q5SQQ9 86-172, T142I) (Q5SQQ9 86-172 T142I): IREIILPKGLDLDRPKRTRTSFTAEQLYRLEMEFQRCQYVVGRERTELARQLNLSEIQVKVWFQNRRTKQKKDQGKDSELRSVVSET
Chain of ALX3 (Homo sapiens, UniProt O95076 139-225, L168V) (O95076 139-225 L168V): as the sequence (O95076 139-225 N203Q) above, with L30V, Q65N counted along it
Chain of ALX4 (Homo sapiens, UniProt Q9H161 200-286, Q225E) (Q9H161 200-286 Q225E): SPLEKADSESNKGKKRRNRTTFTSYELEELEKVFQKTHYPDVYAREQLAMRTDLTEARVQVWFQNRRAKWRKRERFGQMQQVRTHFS
Chain of HOXA2 (Homo sapiens, UniProt O43364 129-215, R185K) (O43364 129-215 R185K): as the sequence (O43364 129-215 R185T) above, with T57K counted along it
Chain of ALX3 (Homo sapiens, UniProt O95076 139-225) (O95076 139-225): as the sequence (O95076 139-225 N203Q) above, with Q65N counted along it
Chain of MSX2 (P35548 130-214 R199I): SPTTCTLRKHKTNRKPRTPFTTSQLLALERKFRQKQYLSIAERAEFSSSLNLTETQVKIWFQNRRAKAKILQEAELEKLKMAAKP
Chain of ALX4 (Homo sapiens, UniProt Q9H161 200-286) (Q9H161 200-286): as the sequence (Q9H161 200-286 Q225E) above, with E26Q counted along it
Chain of VAX1 (Homo sapiens, UniProt Q5SQQ9 86-172, K157R) (Q5SQQ9 86-172 K157R): as the sequence (Q5SQQ9 86-172 T142I) above, with I57T, K72R counted along it
Chain of VAX1 (Homo sapiens, UniProt Q5SQQ9 86-172) (Q5SQQ9 86-172): as the sequence (Q5SQQ9 86-172 T142I) above, with I57T counted along it
Chain of HOXA7 (Homo sapiens, UniProt P31268 116-202, W177C) (P31268 116-202 W177C): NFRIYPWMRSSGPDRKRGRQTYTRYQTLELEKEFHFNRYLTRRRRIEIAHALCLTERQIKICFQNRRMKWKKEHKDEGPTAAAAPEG
Chain of HOXA7 (Homo sapiens, UniProt P31268 116-202) (P31268 116-202): as the sequence (P31268 116-202 W177C) above, with C62W counted along it
Chain of HOXB6 (Homo sapiens, UniProt P17509 132-218) (P17509 132-218): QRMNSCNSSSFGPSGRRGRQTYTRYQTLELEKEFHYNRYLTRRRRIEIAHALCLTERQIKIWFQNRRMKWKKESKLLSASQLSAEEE
Chain of ALX3 (Homo sapiens, UniProt O95076 139-225, L168Q) (O95076 139-225 L168Q): as the sequence (O95076 139-225 N203Q) above, with L30Q, Q65N counted along it
Chain of HOXB6 (Homo sapiens, UniProt P17509 132-218, K202E) (P17509 132-218 K202E): as the sequence (P17509 132-218) above, with K71E counted along it
Chain of HOXA2 (Homo sapiens, UniProt O43364 129-215, Y150S) (O43364 129-215 Y150S): as the sequence (O43364 129-215 R185T) above, with Y22S, T57R counted along it
Chain of ALX3 (Homo sapiens, UniProt O95076 139-225, N203S) (O95076 139-225 N203S): as the sequence (O95076 139-225 N203Q) above, with Q65S counted along it

In the case of CGCCTGCC, the binding signal is 8.19 upbm affinity estimate (log intensity, higher = more binding, comparable within an allelic series) in the assay with VENTX [1]; 8.35 upbm affinity estimate (log intensity, higher = more binding, comparable within an allelic series) with VENTX [2]; 7.81 upbm affinity estimate (log intensity, higher = more binding, comparable within an allelic series) with ALX4 [3]; 8.31 upbm affinity estimate (log intensity, higher = more binding, comparable within an allelic series) with VENTX [4]; 8.15 upbm affinity estimate (log intensity, higher = more binding, comparable within an allelic series) in the assay with ALX4 [5]; 9.32 upbm affinity estimate (log intensity, higher = more binding, comparable within an allelic series) in the assay with NKX2-6 [6]. Moreover, the binding signal in the assay with ALX3 [7] is 7.68 upbm affinity estimate (log intensity, higher = more binding, comparable within an allelic series); with NKX2-6 [8] it was 9.1 upbm affinity estimate (log intensity, higher = more binding, comparable within an allelic series); with ALX3 [9] it was 7.56 upbm affinity estimate (log intensity, higher = more binding, comparable within an allelic series); in the assay with VAX1 [10], 7.07 upbm affinity estimate (log intensity, higher = more binding, comparable within an allelic series); in the assay with ALX3 [11], 7.74 upbm affinity estimate (log intensity, higher = more binding, comparable within an allelic series); in the assay with NKX2-6 [12], 9.19 upbm affinity estimate (log intensity, higher = more binding, comparable within an allelic series). Moreover, the binding signal is 7.77 upbm affinity estimate (log intensity, higher = more binding, comparable within an allelic series) in the assay with ALX3 [13]; 7.24 upbm affinity estimate (log intensity, higher = more binding, comparable within an allelic series) with VAX1 [14]; 7.7 upbm affinity estimate (log intensity, higher = more binding, comparable within an allelic series) in the assay with ALX3 [15]; 7.15 upbm affinity estimate (log intensity, higher = more binding, comparable within an allelic series) in the assay with VAX1 [16].

In the case of ACCAATCA, the binding signal with VENTX [1] was 9.98 upbm affinity estimate (log intensity, higher = more binding, comparable within an allelic series); with VENTX [2], 10.7 upbm affinity estimate (log intensity, higher = more binding, comparable within an allelic series); with PAX4 [17], 10.5 upbm affinity estimate (log intensity, higher = more binding, comparable within an allelic series); with PAX4 [18], 10.6 upbm affinity estimate (log intensity, higher = more binding, comparable within an allelic series); with MSX2, 10.9 upbm affinity estimate (log intensity, higher = more binding, comparable within an allelic series); in the assay with PAX4 [19], 10.7 upbm affinity estimate (log intensity, higher = more binding, comparable within an allelic series). In addition, the binding signal is 9.96 upbm affinity estimate (log intensity, higher = more binding, comparable within an allelic series) with PAX4 [20]; 10.1 upbm affinity estimate (log intensity, higher = more binding, comparable within an allelic series) with PAX4 [21]; 10 upbm affinity estimate (log intensity, higher = more binding, comparable within an allelic series) in the assay with PAX4 [22].

On to CGAGCCAC, for which the binding signal with VENTX [1] was 8.17 upbm affinity estimate (log intensity, higher = more binding, comparable within an allelic series); with VENTX [2], 8.51 upbm affinity estimate (log intensity, higher = more binding, comparable within an allelic series); with VENTX [4], 8.31 upbm affinity estimate (log intensity, higher = more binding, comparable within an allelic series).

Regarding ACCCATTA, the binding signal with VENTX [1] is 12.1 upbm affinity estimate (log intensity, higher = more binding, comparable within an allelic series); in the assay with VENTX [2], 12.9 upbm affinity estimate (log intensity, higher = more binding, comparable within an allelic series); with HOXA7 [23] it was 11.2 upbm affinity estimate (log intensity, higher = more binding, comparable within an allelic series); with VENTX [4] it was 11.7 upbm affinity estimate (log intensity, higher = more binding, comparable within an allelic series); in the assay with HOXB6 [24] it was 9.84 upbm affinity estimate (log intensity, higher = more binding, comparable within an allelic series); with HOXA7 [25], 8.76 upbm affinity estimate (log intensity, higher = more binding, comparable within an allelic series). Besides, in the assay with HOXB6 [26], the binding signal was 11.8 upbm affinity estimate (log intensity, higher = more binding, comparable within an allelic series).

As to CACTGGGG, the binding signal with VENTX [1] was 7.92 upbm affinity estimate (log intensity, higher = more binding, comparable within an allelic series); with VENTX [2], 7.73 upbm affinity estimate (log intensity, higher = more binding, comparable within an allelic series); with HOXC10 [27] it was 10 upbm affinity estimate (log intensity, higher = more binding, comparable within an allelic series); in the assay with VENTX [4] it was 7.93 upbm affinity estimate (log intensity, higher = more binding, comparable within an allelic series); with HOXA2 [28], 7.07 upbm affinity estimate (log intensity, higher = more binding, comparable within an allelic series); in the assay with HOXA2 [29], 10.1 upbm affinity estimate (log intensity, higher = more binding, comparable within an allelic series). The binding signal with HOXC10 [30] was 10 upbm affinity estimate (log intensity, higher = more binding, comparable within an allelic series); with HOXA2 [31], 10.4 upbm affinity estimate (log intensity, higher = more binding, comparable within an allelic series); with HOXA2 [32], 7.07 upbm affinity estimate (log intensity, higher = more binding, comparable within an allelic series).

Regarding GCGGGTCC, the binding signal in the assay with VENTX [1] is 8.12 upbm affinity estimate (log intensity, higher = more binding, comparable within an allelic series); with VENTX [2], 8.25 upbm affinity estimate (log intensity, higher = more binding, comparable within an allelic series); with HOXC10 [27], 10 upbm affinity estimate (log intensity, higher = more binding, comparable within an allelic series); with VENTX [4], 8.16 upbm affinity estimate (log intensity, higher = more binding, comparable within an allelic series); with HOXC10 [30] it was 10 upbm affinity estimate (log intensity, higher = more binding, comparable within an allelic series).

CCCATTAC: the binding signal was 11.4 upbm affinity estimate (log intensity, higher = more binding, comparable within an allelic series) with VENTX [1]; 12.4 upbm affinity estimate (log intensity, higher = more binding, comparable within an allelic series) with VENTX [2]; 11.2 upbm affinity estimate (log intensity, higher = more binding, comparable within an allelic series) with VENTX [4].
